Screening results from PubChem BioAssay.
PAX8 inh HTS = inhibitors of PAX8-driven TPO luciferase reporter, primary screen, RMG-I cells, single concentration | SteadyGlo, 24 h | inhibition, % at 12.6 µM | 1.2% of 360,000 active;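 active = mean replicate inhibition at least 60% with every replicate also reaching 60%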;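 also: luciferase light reporting Pax8 driven TPO promoter activity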
TROY NFkB inh = inhibitors of TROY-driven NF-kB signaling, primary screen, Q293 LMP1-TROYcd cells, NF-kB luciferase, uHTS; Q293 LMP1-TROYcd NF-kB luciferase reporter, 4 h; inhibition, % at 10 µM; 0.98% of 360,000 active;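 active = compounds whose plate-normalised and pattern-corrected inhibition of the luciferase reporter signal at the single screening dose is 50% or more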
LGR2 antag = inhibitors of bursicon-induced LGR2 CRE-luciferase signal, primary screen, cell-based, HEK293, CRE-luciferase reporter, bursicon stimulation | Drosophila bursicon receptor LGR2 (rickets) | inhibition, % at 9.99 µM | 0.35% of 380,000 active | AID 720647, 2013 | bursicon-stimulated, 4 h;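 active = drop in luminescence signal, shown as inhibition above about 50% in the replicate tests, limit read from the data, passing the limit was not always enough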;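 also: agonist challenge used bursicon conditioned medium at about half maximal strength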
TWEAK-Fn14 inh = inhibitors of TWEAK-Fn14 signaling, primary screen, luciferase reporter cells, uHTS; TWEAK-stimulated Fn14 reporter cells, luciferase luminescence, 8 h; inhibition, % at 10 µM; 2% of 360,000 active; AID 1159606, 2016; in the data active = inhibition above about 50%
EBV LMP1 NFkB = EBV LMP1-driven NF-kappaB luciferase reporter inhibitors, primary screen, cell-based, luminescence, single point. inhibition, % at 12.5 µM. LMP1-induced NF-kappaB luciferase reporter cells. 0.69% of 350,000 active; in the data active = inhibition above about 41%
EWS-Fli block = EWS/Fli-driven NR0B1 reporter inhibitors, primary screen, A673 cells, NR0B1 luciferase, luminescence, MLPCN library; viability-normalised; inhibition, % at 12.6 µM; 0.67% of 350,000 active; AID 651661, 2012;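 active = mean inhibition of at least 50% after viability correction, with every replicate also passing that limit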;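 also: firefly luciferase signal divided by Alamar Blue viability fluorescence both relative to DMSO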
Hits are given with their value; . = inactive; ? = inconclusive; / = no result given. Most compounds without a hit are left out; they make up all but 3.2% or so of the library.

SMILES | PAX8 inh HTS | TROY NFkB inh | LGR2 antag | TWEAK-Fn14 inh | EBV LMP1 NFkB | EWS-Fli block
Cc1nnc(NC(=O)c2nc(S(=O)(=O)Cc3ccccc3)ncc2Cl)s1 | . | . | . | 91 | . | 58
COc1cccc(S(=O)(=O)N[C@H]2CC[C@H](CC(=O)NCc3ccncc3)O[C@@H]2CO)c1 | . | / | . | / | / | .
CCc1ccc(-c2cn3nc(C)c(C)nc3n2)cc1 | / | . | / | 60 | 84 | /
N#CCc1ccc(NC(=O)/C=C/c2ccc([N+](=O)[O-])o2)cc1 | / | . | / | 61.1 | . | /
CCN=c1scc(C)n1/N=C/c1cc(Br)c(O)c(Br)c1 | . | 53.2 | . | . | . | .
COc1cc(SC)ccc1C(=O)Nc1ncc(C)s1 | 84 | 83 | 102 | 100 | 74 | 81
C[C@H](CO)N1C[C@H](C)[C@H](CN(C)Cc2ccccc2)OCCCC[C@H](C)Oc2ccc(NC(=O)Nc3ccc(C(F)(F)F)cc3)cc2C1=O | 115 | / | . | / | / | .
COCCN1C(=O)/C(=C/c2ccc(Oc3ccc([N+](=O)[O-])cn3)c(OC)c2)SC1=Nc1ccccc1 | . | . | / | . | . | /
O=C(C[C@@H]1C[C@H]2c3cc(NC(=O)Nc4ccc(C(F)(F)F)cc4)ccc3O[C@H]2[C@H](CO)O1)NCc1ccc(Cl)cc1 | 94 | / | . | / | / | .
CS(=O)(=O)N1C[C@@H]2N[C@H](C1)[C@@H]2c1ccc(-c2ccccc2)cc1 | 75.6 | / | . | / | / | .
COc1ccc(C(=O)Nc2nnc(-c3ccco3)s2)cc1 | / | . | 81 | 85 | . | /
Cc1ccc(S(=O)(=O)N(C)C[C@@H]2OCCCC[C@H](C)Oc3ccc(NS(=O)(=O)c4ccc(F)cc4)cc3C(=O)N([C@H](C)CO)C[C@H]2C)cc1 | 87 | / | . | / | / | .
C[C@@H]1CN([C@@H](C)CO)C(=O)c2cc(NC(=O)Nc3ccc4c(c3)OCO4)ccc2O[C@@H]1CN(C)Cc1ccc(-c2ccccc2)cc1 | / | / | . | / | / | .
O=C(c1ccco1)n1c(=S)nc2ccccn21 | / | . | . | . | . | /
CO[C@@H]1CN(C)C(=O)c2ccc(NC(=O)c3ccc(-c4ccccc4)cc3)cc2OC[C@H](C)NC[C@H]1C | . | / | . | / | / | /
O=C(N[C@H]1CC[C@H](CCNS(=O)(=O)c2ccc(F)cc2)O[C@@H]1CO)C1CC1 | . | / | . | / | / | .
C[C@H]1CN([C@@H](C)CO)C(=O)Cc2cc(NC(=O)Nc3ccc(C(F)(F)F)cc3)ccc2O[C@H]1CN(C)S(=O)(=O)c1ccc(Cl)cc1 | / | / | . | / | / | 57.1
CO[C@H]1CN(C)C(=O)c2ccc(NC(C)=O)cc2OC[C@@H](C)N(CC2CC2)C[C@@H]1C | / | / | . | / | / | .
COc1ccc(OCC(=O)NNC(=O)C2CCN(c3ncnc4sc(C)c(C)c34)CC2)cc1 | . | . | . | . | . | .
COC(=O)c1ccc2nc(-c3ccc(S(C)(=O)=O)cc3)cn2c1 | . | . | . | . | . | .
O=C1N(Cc2ccccc2)Cc2ccccc2[C@H]2OC(c3ccc(OCCCO)cc3)=N[C@@]12Cc1ccccc1 | / | / | / | / | / | .
Cc1ccc(/C=N/Nc2cccc(C(=O)O)c2)s1 | . | . | 58 | . | . | /
O=C(C[C@@H]1CC[C@@H]2[C@H](COC[C@@H](O)CN2C(=O)Nc2ccc(Cl)c(Cl)c2)O1)NCc1ccc(Cl)c(Cl)c1 | 74 | / | . | / | / | .
CC1C(=O)Nc2ccc(S(=O)(=O)N3CCN(c4cccc(C(F)(F)F)c4)CC3)cc2NC1=O (stereo not drawn) | 68 | . | . | . | . | /
COc1ccccc1C1=NNC(=Nc2cccc(S(=O)(=O)N(C)C)c2)SC1 | 84 | . | . | 50 | . | .
SMILES | PAX8 inh HTS | TROY NFkB inh | LGR2 antag | TWEAK-Fn14 inh | EBV LMP1 NFkB | EWS-Fli block
COCC(=O)Nc1ccc2c(c1)C(=O)N(C)C[C@@H](OC)[C@H](C)CN(Cc1ccccc1OC)[C@H](C)CO2 | / | / | . | / | / | .
O=C1c2ccc(Cl)cc2S(=O)(=O)c2cccc(C(=O)N3CCC(Cc4ccccc4)CC3)c21 | . | 65.4 | ? | . | . | .
COCC(=O)N(C)C[C@@H]1[C@@H](c2ccccc2)[C@H](CO)N1C(=O)Cc1ccncc1 | . | / | . | / | / | .
C[C@H]1CN([C@@H](C)CO)S(=O)(=O)c2ccc(/C=C/c3ccccc3)cc2O[C@@H]1CN(C)C(=O)Nc1cccc(F)c1 | 62 | / | . | / | / | .
CC(=O)c1cccc(NC(=O)c2ccc(N(Cc3ccccc3C)S(C)(=O)=O)cc2)c1 | / | . | . | . | . | /
Cc1ccc(-c2cc(C(=O)NCCCN3CCOCC3)no2)cc1 | / | . | / | 74.5 | . | /
Nc1cc(Nc2ccccc2)ccn1 | . | . | . | . | . | .
Cc1ccc(S(=O)(=O)Nc2ccc3c(c2)C(=O)N([C@H](C)CO)C[C@@H](C)[C@H](CN(C)Cc2ccc(Oc4ccccc4)cc2)O3)cc1 | . | / | . | / | / | .
COc1cccc(NC(=O)c2ccc3c(c2)OCO3)c1 | . | . | . | . | . | .
C[C@@H]1CN([C@H](C)CO)C(=O)c2cc(NC(=O)c3ccncc3)ccc2O[C@@H]1CN(C)Cc1ccc2c(c1)OCO2 | . | / | / | / | / | .
C[C@@H]1CN([C@H](C)CO)C(=O)c2cc(NC(=O)Nc3ccc(F)cc3)ccc2O[C@@H](C)CCCCO[C@H]1CN(C)C(=O)Nc1ccc(C(F)(F)F)cc1 | 87.0 | / | . | / | / | .
CCC(=O)N[C@@H]1CC[C@H](CC(=O)NCc2cc(F)cc(F)c2)O[C@H]1CO | . | / | . | / | / | .
Cc1ccccc1C(=O)Oc1cc(N)n(S(=O)(=O)c2ccccc2)n1 | . | . | . | 55 | . | .
COc1ccc(-c2cn3cc(C)ccc3n2)cc1OC | . | . | / | . | . | /
Cc1cc2ccccn2c1C(=O)c1ccc([N+](=O)[O-])o1 | 73 | . | . | . | . | .
Nc1ccc2nc(-c3ccc(Cl)cc3)[nH]c2c1 | 80 | . | . | . | . | .
Cc1ccc(S(=O)(=O)N(C)C[C@H]2Oc3cc(C#Cc4ccncc4)ccc3S(=O)(=O)N([C@H](C)CO)C[C@H]2C)cc1 | 89 | / | . | / | / | .
COc1c(Cl)cnn(-c2ccc(C)cc2)c1=O | / | . | . | . | . | .
CN(C)CC#Cc1ccc([C@@H]2[C@@H](CO)N3C(=O)CN(C(=O)c4cccnc4)C[C@@H]23)cc1 | . | / | . | / | / | .
COc1ccc(-c2cc(-c3nc4ccccn4c3NCc3ccccc3)ccc2OC)cc1 | 102 | . | 100 | . | . | 76
